# Rows were chosen to be rich in hits. Some 3% of all compounds tested hit in one or more screens of this group.
# Tau ThT inhib – qHTS for Inhibitors of Tau Fibril Formation, Thioflavin T Binding; Microtubule-associated protein tau (Homo sapiens), P10636; recombinant tau K18 P301L, heparin-induced fibrillization, ThT fluorescence; Potency, µM (highest dose often 57.4 µM), inactives show at the highest dose activity, negative = inhibition, hits mostly inhibitors; 270,000 compounds, 2.1% hits; note: potency is the fitted concentration of half-maximal effect; nearly all actives have a fitted effect of over 55% in size
# Target sequence (P10636 561-689 P618L limits assumed): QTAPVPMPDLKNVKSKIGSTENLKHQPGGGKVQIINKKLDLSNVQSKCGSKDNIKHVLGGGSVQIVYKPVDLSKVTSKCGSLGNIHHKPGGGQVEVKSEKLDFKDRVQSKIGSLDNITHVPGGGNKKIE
#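 In this qHTS, human K18 P301L tau is incubated with compound and heparin for 6 hr at 37 C, and Thioflavin T fluorescence then reports fibril load.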
# Coupling enz – qHTS Assay for Inhibitors of Fructose-1,6-bisphosphate Aldolase from Giardia Lamblia: Coupling assay counterscreen; coupling enzyme system counterscreen, AmpLite Red fluorescence; activity change, negative = inhibition, % at 58.2 µM, hits read low; 290,000 compounds, 0.67% hits; AID 2472, 2010; in the data active = activity change below about -30%
#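 Counterscreen lacking aldolase: glyceraldehyde-3-phosphate coupling-enzyme reagent preincubated 10 min at RT with compound (at 57.5 uM final), then substrate/coupling system with AmpLite Red added; fluorescence read at 525/598 nm after 20 min RT.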
# KDM4E inh – qHTS Assay for Inhibitors of Human Jumonji Domain Containing 2E (JMJD2E); Lysine-specific demethylase 4E (Homo sapiens), B2RXH2; JMJD2E catalytic domain, FDH-coupled NADH fluorescence (FDH is formaldehyde dehydrogenase); Potency, µM (highest dose often 57.1 µM), inactives show top-dose activity change, negative = inhibition, most hits filed as inhibitors; 230,000 compounds, 1.6% hits; active = well fitted inhibition curve with a large enough effect, not every such curve was filed as active; inconclusive = small, poorly fitted or top-dose-only effect, or another doubt; inactive = no such curve, though single readings can be large or run the other way;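 note: potency is the fitted concentration of half-maximal effect; 0% = wells with enzyme and -100% = buffer wells without enzyme; nearly all actives have a fitted effect of over 50% in size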
# Target sequence (B2RXH2 1-337 limits assumed): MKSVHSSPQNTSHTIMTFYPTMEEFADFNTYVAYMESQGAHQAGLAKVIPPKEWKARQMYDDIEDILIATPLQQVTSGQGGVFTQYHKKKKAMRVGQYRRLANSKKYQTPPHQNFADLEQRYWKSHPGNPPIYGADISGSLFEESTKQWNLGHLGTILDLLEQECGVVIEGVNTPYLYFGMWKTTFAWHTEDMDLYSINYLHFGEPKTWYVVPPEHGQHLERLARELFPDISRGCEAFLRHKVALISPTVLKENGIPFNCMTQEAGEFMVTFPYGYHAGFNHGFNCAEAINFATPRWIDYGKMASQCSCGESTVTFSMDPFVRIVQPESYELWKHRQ
# Tau fluor cs – Counterscreen qHTS for Inhibitors of Tau Fibril Formation, Fluorescence Polarization; tau K18 P301L Alexa594 fluorescence, heparin fibrillization; Potency, µM (highest dose often 57.7 µM), without a hit: at the top dose activity change, negative = decrease; 280,000 compounds, 0.93% hits; note: potency is the fitted concentration of half-maximal effect; nearly all actives have a fitted effect of over 55% in size
#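 Human tau K18 P301L (15 uM unlabeled, 0.24 uM Alexa 594-labeled) in 100 mM sodium acetate pH 7 with 20 uM heparin, 6 hr at 37 C. ThT 30 uM added, 1 hr ambient; Alexa 594 FP and total fluorescence read at 555/632 nm.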
# Tau fibril FP – qHTS for Inhibitors of Tau Fibril Formation, Fluorescence Polarization | Microtubule-associated protein tau (Homo sapiens), P10636 | K18 P301L tau heparin fibrillization, Alexa594 FP, 6 h | Potency, µM (top dose mostly 57.7 µM), for inactives: at the highest dose activity, negative = inhibition, actives largely listed as inhibitors | 280,000 compounds, 0.39% hits; note: potency is the fitted concentration of half-maximal effect; nearly all actives have a fitted effect of over 55% in size
#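 Quantitative HTS format: compounds meet 15 uM recombinant K18 P301L tau and Alexa 594-tau tracer in 100 mM sodium acetate pH 7; 20 uM heparin triggers fibrillization at 37 C over 6 hr; FP gives the signal.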
# * marks the source's active call; other numbers are inactive results; ? = inconclusive; . = not tested or not shown; [ ] = dose if it differs, or a comment. Unless noted, calls come from the whole dose curve; as a rule, active = well fitted curve in the direction sought with a large enough effect; inconclusive = small, poorly fitted or top-dose-only effect, or another doubt; inactive = no such curve, though single readings can be large; an effect the other way counts as inactive or inconclusive. Unless noted, % is set by controls: 0 for no effect and ±100 for the full control effect.
SMILES,Tau ThT inhib,Coupling enz,KDM4E inh,Tau fluor cs,Tau fibril FP
CCOc1cc(N2CCOCC2)c(OCC)cc1NC(=O)COC(=O)[C@@H]1CCCN1S(=O)(=O)c1ccccc1F,-2%,-31*,-26%,-4%,12%
Cc1noc(C)c1S(=O)(=O)N1CCc2nc(COc3ccccc3)c3c(c2C1)CO[C@@H](C)C3,6%[11.5 µM],-2,-2%[11.4 µM],8%[11.6 µM],5%[11.6 µM]
CCOC(=O)c1cccc(NC(=O)CCCn2c(C)c3cnn(-c4ccccc4)c(=O)c3c2C)c1,-17%,.,.,?,2%
Cc1ccc(NS(=O)(=O)c2ccc(Br)s2)nc1,28µM*,-37*,-14%,-15%,?
O=C(NCCC[N+]1=CC=N[C@H]1c1ccccc1)N1CCCc2nc(-c3ccc(Br)cc3)ccc21,-19%[11.5 µM],2,.,-10%[11.6 µM],-4%[11.6 µM]
COc1ccc(NC(=O)CSc2nc3c(oc4ccccc43)c(=O)n2-c2ccccc2)cc1OC,-2%,.,.,-30%,-6%
O=C(Nc1ccc(F)cc1)C1=CC(=O)N2CCN=C2S1,18µM*,5,-22%,-14%,?
COc1cccc(NC(=O)Nc2cc(-c3cn4cccnc4n3)ccc2OC)c1,?,.,.,20µM*[quencher],-4%
COc1cccc(C2C(C(=O)Nc3ccccc3)=C(C)N=c3s/c(=C/c4ccc(OCC(=O)O)cc4)c(=O)n32)c1 (configuration not stated),?,1,9%,13%,0%
COc1ccc([N+](=O)[O-])cc1/C=N/NC(=O)CNC(=O)C(c1ccccc1)c1ccccc1,-12%,-30*,8%,?,8%
O=[N+]([O-])c1ccc(/C=N/Nc2nc(-c3ccccc3)c3cc(Br)ccc3n2)o1,2.8µM*,12,-2%,-25%,2%
CCOc1ccc(Nc2c3ccccc3nc3ccccc23)cc1,20µM*,-2,?,?,14%
N#C/C(=C\c1cc2ccccc2nc1N1CCCCC1)C(N)=O,?,1,5%,-5%,3%
Oc1ccc(N=Nc2ccc3c(c2)OCCO3)c(O)c1,3.2µM*,0,-1%,?,5%
O=C(NCCC1=CCCCC1)C1CCN(C(=O)N2CCOc3ccccc32)CC1,2%,.,.,2.8µM*[quencher],?
Nc1c(C(=O)c2ccccc2)sc2snc(SCC(=O)c3ccccc3)c12,7.9µM*,5,?,?,?
CCC(=O)Nc1nc(C)c(-c2csc(Nc3cccc(O)c3)n2)s1,.,-6,.,.,.
OC/C=C/c1ccc(O)c(O)c1,-16%,0,-17%,-17%,-5%
Cc1ccsc1/C=N/NC(=O)Cc1ccc(Cl)cc1,-7%,1,-5%,-21%,-9%
Cn1c(/N=C/c2c(O)ccc3ccccc23)nc2ccccc21,12%,-79*,-1%,5%,11%
COc1ccccc1Nc1nc(NCC(C)C)nc(N)c1[N+](=O)[O-],?,2,-6%,?,-15%
O=C(N/N=C/c1ccc(O)c2ncccc12)c1cccc(Br)c1,6.3µM*,-4,-22%,?,14%
CC(C)(C)NC(=O)COC(=O)c1cc(F)c(F)cc1Cl,-11%,-61*,5%,-2%,4%
COc1cc(OC)c(C2C=C(c3ccc(C)cc3)Nc3c(C(=O)Nc4ccccc4)cnn32)cc1OC (configuration not stated),-13%,.,.,18µM*[quencher],9%
COc1cc2c3c(c1)/C(=C1/SC(NC(C)=O)=NC1=O)C(=O)N3C(C)(C)C=C2C,16µM*,1,0%,14µM*[quencher],?
SMILES,Tau ThT inhib,Coupling enz,KDM4E inh,Tau fluor cs,Tau fibril FP
CCOc1ccccc1NC(=O)C(OC(=O)c1ccc(CC)cc1)c1ccccc1 (configuration not stated),-5%,-3,-1%,-11%,-2%
CCN(CC(=O)NCc1ccc(F)cc1)C(=O)/C=C/c1ccco1,-8%,-40*,-9%,-7%,1%
CC(=O)Nc1ccc(Nc2cc(C)c3ccccc3n2)cc1,.,-2,.,.,.
C[C@H](NC(=O)c1nc[nH]c1C(=O)N[C@H](C)c1ccccc1)C(=O)OCc1ccccc1,2%,2,6%,-27%,-12%
Cc1[nH]n(C(N)=S)c(=O)c1N=Nc1ccc([N+](=O)[O-])cc1Cl,.,0,.,.,.
CC1=C(c2ccc(C(C)C)cc2)S(=O)(=O)NC1=NCc1ccccc1Br,7%,.,.,-10%,?
COc1cc(NS(=O)(=O)c2ccc(Nc3nc(-c4ccccn4)cs3)cc2)nc(OC)n1,-13%,8,-7%,-26%,14%
O=[N+]([O-])c1cc(Cl)cc(/C=N\Nc2ccccn2)c1O,8.9µM*,1,-6%,18µM*[quencher],-12%
Cc1ccc(-c2noc(-c3ccc(N4CCOCC4)c([N+](=O)[O-])c3)n2)cc1,6%,.,.,11%,9%
COc1cccc(NC(=O)Nc2cc(-c3cn4cccnc4n3)ccc2C)c1,-8%,.,.,-13%,?
CC(=O)Nc1ccc(-c2csc(NNC(=O)c3ccc(C)cc3)n2)cc1,11µM*,5,-26%,?,?
O=C(/C=C\c1ccco1)Nc1ccc(N2CCN(C(=O)c3ccccc3)CC2)cc1,11µM*,1,-2%,?,2%
COc1ccc(-c2[nH]c(-c3cccc(OC)c3)nc2SCC(=O)NCc2ccco2)cc1,?,-3,?,14µM*[quencher],?
COCc1cc(=O)n2[nH]c(-c3ccsc3-n3c(C)ccc3C)cc2n1,22µM*,-5,?,?,?
CCN(CC)c1ccc(/C=C/C(=O)C2C(=O)C=C(C)OC2=O)cc1 (configuration not stated),3.2µM*,5,?,6.3µM*[fluorescent],?
CCOc1cc(N2CCOCC2)c(OCC)cc1NC(=O)Cc1cccc(OC)c1,-16%,-1,-15%,-9%,-6%
Nc1nc2c(s1)CCc1ccccc1-2,.,-5,.,.,.
COc1ccc2c(c1)c1c(c(=O)n(-c3ccc(F)c(Cl)c3)c(=O)n1Cc1ccccc1C)n2C,7%,.,.,7%,2%
Cc1nc(-c2ccc(Cl)cc2)sc1CCNC(=O)C(=O)Nc1ccc(F)cc1F,-15%,.,.,0%,-11%
C=CCn1c(SCC(=O)c2ccc(O)c(O)c2)nnc1-c1cccnc1,?,-30,3.5µM*,-21%,-8%
CC(C)(C)OC(=O)NS(=O)(=O)NCc1ccco1,.,4,.,.,.
